In PubChem BioAssay (NCI):
The panel holds about 83,000 compounds, 20% with a hit somewhere; the sample as a whole holds those more often.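 A percent growth of 40 corresponds to 60% growth inhibition; 0 means no net growth; -100 means all cells died. Active threshold: below 10.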 The source made the active and inactive calls.

Each molecule was assayed on IGROV1 ovarian (assay: NCI-60 one-dose screen, 48 h (100 = growth as untreated, 0 = no growth, -100 = all killed)). Conditions: 10 µM unless noted.
Experimental: Growth inhibition of the IGROV1 human tumor cell line is measured as a screen for anti-cancer activity. Cells are grown in 96 well plates and exposed to the test compound for 48 hours. Compounds are tested at a single concentration, which is 10^-5 M for most compounds. The reported endpoint is percent growth (GI% or GIPRCNT), where numbers from 0 - 100% represent growth inhibition, and numbers from -100% - 0 represent cell death. For example, a value of 40 represents 60% growth inhibition. A value of 0 means no net growth occurred over the course of the experiment. A value of -40 indicates 40% of cells at the beginning of the experiment died by the end of the experiment. A value of -100 means all cells are dead at the end of the experiment.
NCI-60 Human Tumor Cell Lines Screen was performed using the standard one-dose NCI protocol, which is described in more detail at https://dtp.cancer.gov/discovery_development/nci-60/default.htm.
Compounds with GIPRCNT values below 10 were considered active. Activity score was based on GIPRCNT using the following formula: […]
Score is 0 for GIPRCNT values of 100 or above, 50 for GIPRCNT values of 0, and 100 for GIPRCNT values of -100.

Row | Compound | growth
1 | N=C1C=C(N)C(=O)c2ccccc21 | -37.6% (active)
2 | O=C(c1ccccc1)C(Br)[N+](=O)[O-] (stereo not given) | 103% (inactive)
3 | Cc1ccc(NC2=CC(=O)C(=O)c3ccccc32)cc1 | 17.6% (inactive)
4 | CC(C)=CCCC(C)C1=C(O)C(=O)C(C)=CC1=O (stereo not given) | -75.7% (active)
5 | S=C1SCN(Cc2cccs2)CN1Cc1cccs1 | 106% (inactive)
6 | Cc1nc(Sc2nc3ccc([N+](=O)[O-])cc3s2)sc1C | 32% (inactive)
7 | O=C1c2ccccc2Cc2cccc(Cl)c21 | 88.7% (inactive)
8 | CCC(C)(O)Cc1ccc(Cl)cc1 (stereo not given) | 114% (inactive)
9 | COc1cc(/C=C2\SC(=S)N(/C=C/c3nc4ccccc4[nH]c3=O)C2=O)cc(OC)c1OC | 89.8% (inactive)
10 | O=C1C=CC(=O)N1c1cccc2c1CCCC2 | 97.5% (inactive)
11 | CCCCCC/C=C1\CCC(CN2CCCC2)C1=O (stereo not given) | 113% (inactive)
12 | CCOC(=O)C1(C)CCCC1N (stereo not given) | 104% (inactive)
13 | NC(=Nc1nc(-c2ccccn2)cc2ccccc12)c1ccccn1 | -9.19% (active)
14 | CCN1CCCC(Nc2cc(C)nc(/N=C(/N)Nc3ccc(Cl)c(Cl)c3)n2)C1 (stereo not given) | 14.5% (inactive)
15 | Oc1ccc(Cl)cc1Cc1cc(Cl)ccc1O | 41.1% (inactive)
16 | Fc1ccc(NCCS)cc1 | 104% (inactive)
17 | O=C(CCl)N(c1ccccc1)c1ccccc1 | 115% (inactive)
18 | N#CCc1cccc2ccccc12 | 106% (inactive)
19 | COc1c(C)c2c(c(O)c1C/C=C(\C)CCC(=O)O)C(=O)OC2 | 12.9% (inactive)
20 | Cc1cc(C)c(C#N)c(Sc2nc(C)c([N+](=O)[O-])c(C)c2C#N)n1 | 82.9% (inactive)

Row | Compound | growth
21 | Nc1cccc2cccc([N+](=O)[O-])c12 | 118% (inactive)
22 | O=C(OC12CC3CC(CC(C3)C1)C2)c1ccc(NCc2cc(O)ccc2O)cc1 | -81.4% (active)
23 | CN(C)CC(C)(CN(C)C)C(=O)/C=C/c1c(Cl)cccc1Cl | 73.6% (inactive)
24 | CCCCCCCCCCCCCCCC[N+]1(C)CCCC1c1cccnc1 (stereo not given) | 42.3% (inactive)
25 | O=C(/C=C/C(Cl)(Cl)Cl)Nc1ccc(Cl)cc1 | -76.5% (active)
26 | OCCOSCCO | 112% (inactive)
27 | Cc1cc(I)nc2ccccc12 | 104% (inactive)
28 | NC(=S)Nc1ccc2c(c1)Cc1ccccc1-2 | 88.3% (inactive)
29 | Clc1ccc(Cc2nc3ccccc3s2)cc1 | 91.7% (inactive)
30 | NC1=C(Br)C(=O)c2ncccc2C1=O | -5.9% (active)
31 | Clc1ccc(-n2ncc3c(NCCCN4CCOCC4)ncnc32)cc1 | 103% (inactive)
32 | Oc1ccc(Cl)cc1C(c1cc(Cl)ccc1O)C(Cl)(Cl)Cl | 56% (inactive)
33 | CC(C)(C)c1ccc(O)c(Br)c1 | 111% (inactive)
34 | COc1cc2c(c(OC)c1OC)-c1ccc(NCc3ccccc3)c(=O)cc1[C@@H](NC(C)=O)CC2 | -15.6% (active)
35 | N#Cc1c2ccccc2nc2ccccc12 | 108% (inactive)
36 | CCCCCCCCCCCCCCCCCC1=NCCCN1CCO | 105% (inactive)
37 | CN(C)c1ccc(C(=C2C=CC(=[N+](C)C)C=C2)c2ccc(N(C)C)cc2)cc1 | -37.2% (active)
38 | CCOC(=O)c1c(C)[nH]c2ccc(O)cc12 | 103% (inactive)
39 | CCN(CC)c1ccc(/C=C\C(=O)c2ccc(NC(C)=O)cc2)cc1 | 75.5% (inactive)
40 | O=C(c1ccc(O)c(Br)c1)c1ccc(O)c(Br)c1 | 114% (inactive)
